Test results published in PubChem BioAssay (NCATS).
Records with an inconclusive call do not appear. The source made the active and inactive calls. Calls come from the whole dose curve; as a rule, active = well fitted curve in the direction sought with a large enough effect; inconclusive = small, poorly fitted or top-dose-only effect, or another doubt; inactive = no such curve, though single readings can be large; an effect the other way counts as inactive or inconclusive.

Legend:
[1] = Quantitative High-Throughput drug screen in 47 multiple myeloma cell lines against the NCATS MIPE library collection: KMS20_JCRB cell viability assay (AID 1918973); note: nearly all actives have a fitted effect of over 45% in size; note: potency is the fitted concentration of half-maximal effect
Method in brief: (§1)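 qHTS of the MIPE 4.0 collection: 500 myeloma cells/well, 48 h drug exposure at 37C in 5% CO2, then CellTiter-Glo for 5 min at room temperature before luminescence reading.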

[2] = Quantitative High-Throughput drug screen in 47 multiple myeloma cell lines against the NCATS MIPE library collection: KMS21BM_JCRB cell viability assay (AID 1918974); conditions: ATP luminescence, 48 h; viability: at 45.8 µM (top of the series) unless noted; note: potency is the fitted concentration of half-maximal effect
Method in brief: as §1

[3] = Quantitative High-Throughput drug screen in 47 multiple myeloma cell lines against the NCATS MIPE library collection: KMS26_JCRB cell viability assay (AID 1918975); note: nearly all actives have a fitted effect of over 45% in size; note: potency is the fitted concentration of half-maximal effect
Method in brief: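 Luminescent ATP measurement with CellTiter-Glo gives viability, scaled between DMSO-only wells (100%) and media-only wells (0%). Cells, 500 per well, faced library compounds for 48 hours at 37C.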

[4] = Quantitative High-Throughput drug screen in 47 multiple myeloma cell lines against the NCATS MIPE library collection: MMM1_PLB cell viability assay (AID 1918976); note: potency is the fitted concentration of half-maximal effect; nearly all actives have a fitted effect of over 35% in size
Method in brief: (§2)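 Inhibition of viability over 48 h was scored by ATP content (CellTiter-Glo) in 500-cell wells. Zero and full viability were defined by media-only and DMSO-only wells.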

[5] = Quantitative High-Throughput drug screen in 47 multiple myeloma cell lines against the NCATS MIPE library collection: MOLP8_DSMZ cell viability assay (AID 1918977); note: nearly all actives have a fitted effect of over 45% in size; note: potency is the fitted concentration of half-maximal effect
Method in brief: as §2

[6] = Quantitative High-Throughput drug screen in 47 multiple myeloma cell lines against the NCATS MIPE library collection: NCIH929_DSMZ cell viability assay (AID 1918978); note: nearly all actives have a fitted effect of over 35% in size; note: potency is the fitted concentration of half-maximal effect
Method in brief: as §2

[7] = Quantitative High-Throughput drug screen in 47 multiple myeloma cell lines against the NCATS MIPE library collection: OCIMY1_PLB cell viability assay (AID 1918979); note: nearly all actives have a fitted effect of over 35% in size; note: potency is the fitted concentration of half-maximal effect
Method in brief: as §2

[8] = Quantitative High-Throughput drug screen in 47 multiple myeloma cell lines against the NCATS MIPE library collection: MM1S_ATCC cell viability assay (AID 1918980); note: nearly all actives have a fitted effect of over 45% in size; note: potency is the fitted concentration of half-maximal effect
Method in brief: as §2

[9] = Quantitative High-Throughput drug screen in 47 multiple myeloma cell lines against the NCATS MIPE library collection: MM1R_ATCC cell viability assay (AID 1918981); note: nearly all actives have a fitted effect of over 35% in size; note: potency is the fitted concentration of half-maximal effect
Method in brief: as §2

[10] = Quantitative High-Throughput drug screen in 47 multiple myeloma cell lines against the NCATS MIPE library collection: KMS12PE_JCRB cell viability assay (AID 1918972); note: nearly all actives have a fitted effect of over 30% in size
Method in brief: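 Steps: seed 500 cells per well; pin-transfer MIPE 4.0 library; incubate 48 h at 37C, 5% CO2, humidified; add CellTiter-Glo, 5 min room temperature; read luminescence.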

Structure (SMILES)	Potency [1]	Potency [2]	Potency [3]	Potency [4]	Potency [5]	Potency [6]	Potency [7]	Potency [8]	Potency [9]	Potency [10]
Cc1nc(N)ncc1-c1nc(N2CCOCC2)c2sc(C(C)(C)O)cc2n1	1.32 µM (active)	1050 nM (active)	0.526 µM (active)	0.148 µM (active)	118 nM (active)	0.0526 µM (active)	0.105 µM (active)	0.743 µM (active)	1.32 µM (active)	
Cc1ccc(NC(=O)C2(c3ccc4c(c3)OC(F)(F)O4)CC2)nc1-c1cccc(C(=O)O)c1	0.0833 µM (active)	46.9 nM (active)		0.0526 µM (active)	20.9 nM (active)	0.235 µM (active)	0.187 µM (active)	0.0526 µM (active)		
COc1cc(Nc2ncc(F)c(Nc3ccc4c(n3)N(COP(=O)(O)O)C(=O)C(C)(C)O4)n2)cc(OC)c1OC	1.66 µM (active)	743 nM (active)				3.72 µM (active)		20.9 µM (active)		
Cc1cc(Nc2cc(N3CCN(C)CC3)nc(C=Cc3ccccc3)n2)n[nH]1	4.29 µM (active)		21.5 µM (active)	30.3 µM (active)	9590 nM (active)	6.79 µM (active)	5.4 µM (active)	17.1 µM (active)	13.6 µM (active)	
COC(=O)[C@]12CCC(C)(C)C[C@@H]1[C@@H]1C(=O)C=C3[C@@]4(C)C=C(C#N)C(=O)C(C)(C)[C@@H]4CC[C@@]3(C)[C@]1(C)CC2	0.296 µM (active)	74.3 nM (active)		1.32 µM (active)	209 nM (active)	0.235 µM (active)	0.743 µM (active)	0.418 µM (active)	0.264 µM (active)	
C[C@@]12O[C@@H](C[C@]1(O)CO)n1c3ccccc3c3c4c(c5c6ccccc6n2c5c31)CNC4=O	0.148 µM (active)		5.9 µM (active)	3.32 µM (active)	209 nM (active)	0.469 µM (active)	2.35 µM (active)		0.833 µM (active)	
CC(C)(C)OC(=O)Nc1ccc(-c2cc(C(=O)NCCCCCCC(=O)NO)no2)cc1	2.64 µM (active)	935 nM (active)	3.72 µM (active)			1.66 µM (active)		2.35 µM (active)	1.87 µM (active)	
CCOc1cc2ncc(C#N)c(Nc3ccc(F)c(Cl)c3)c2cc1NC(=O)C=CCN(C)C	4.69 µM (active)		20.9 µM (active)	18.7 µM (active)	20900 nM (active)	5.9 µM (active)	18.7 µM (active)	0.296 µM (active)	4.18 µM (active)	
COC(=O)C[C@](O)(CCCC(C)(C)O)C(=O)O[C@@H]1C(OC)=C[C@]23CCCN2CCc2cc4c(cc2[C@H]13)OCO4					inactive	inactive				inactive
CCCCCCCCCC(=O)N[C@@H](Cc1c[nH]c2ccccc12)C(=O)N[C@H](CC(N)=O)C(=O)N[C@@H](CC(=O)O)C(=O)N[C@@H]1C(=O)NCC(=O)N[C@@H](CCCN)C(=O)N[C@@H](CC(=O)O)C(=O)N[C@H](C)C(=O)N[C@@H](CC(=O)O)C(=O)NCC(=O)N[C@H](CO)C(=O)N[C@@H]([C@@H](C)CC(=O)O)C(=O)N[C@@H](CC(=O)c2ccccc2N)C(=O)O[C@@H]1C					inactive	inactive	inactive		inactive	inactive
Cc1ccc(-c2ncn(-c3ccc(Nc4nccc(-c5cccc(N6CCOCC6)c5)n4)cc3)n2)cn1	0.0833 µM (active)	29.6 nM (active)	0.469 µM (active)	2.35 µM (active)	93.5 nM (active)	0.264 µM (active)	0.662 µM (active)	0.148 µM (active)	0.105 µM (active)	
CC(C)(O)CCc1ccc(OCc2cc(-c3cccc(OC(F)F)c3)c3ncccc3c2)cc1							inactive	14.8 µM (active)		inactive
C[C@]1(CO)CN(c2cc(C(=O)Nc3ccc4c(c3)-c3c(c(C(N)=O)nn3-c3ccc(F)cc3)CC4)c(Cl)cn2)C[C@@]1(C)CO	5.26 µM (active)	5260 nM (active)		14.8 µM (active)		9.35 µM (active)			8.33 µM (active)	
COc1cc(C(C)C)c2c(c1)S(=O)(=O)N(COc1cc(=O)n3cccc(OCCN4CCCCC4)c3n1)C2=O	18.7 µM (active)	18700 nM (active)				20.9 µM (active)	inactive	11.8 µM (active)		
COc1cc(C(=O)NS(=O)(=O)c2ccccc2C)ccc1Cc1cn(C)c2ccc(NC(=O)OC3CCCC3)cc12	6.62 µM (active)		16.6 µM (active)		18700 nM (active)	18.7 µM (active)			14.8 µM (active)	
COc1cc2c(Oc3ccc4[nH]c(C)cc4c3F)ncnc2cc1OCCCN1CCCC1	2.96 µM (active)			23.5 µM (active)		7.43 µM (active)	26.4 µM (active)	18.7 µM (active)		
Cc1cc(CN2CCN(c3c(Br)cnc4nc(-c5ccc(N6CCN(C)CC6)cc5)[nH]c34)CC2)no1	2.35 µM (active)		7.43 µM (active)		7430 nM (active)	2.35 µM (active)	14.8 µM (active)	5.9 µM (active)		
Cn1cc(-c2ccncc2)c(-c2ccc(OCc3ccc4ccccc4n3)cc2)n1		3320 nM (active)	7.43 µM (active)	2.96 µM (active)			16.6 µM (active)		10.5 µM (active)	
Cn1c(=O)n(-c2ccc(C(C)(C)C#N)cc2)c2c3cc(-c4cnc5ccccc5c4)ccc3ncc21	0.372 µM (active)		0.209 µM (active)	0.209 µM (active)	16.6 nM (active)		0.0662 µM (active)		0.118 µM (active)	
CC(C)(C)c1cc(NC(=O)Nc2ccc(-c3cn4c(n3)sc3cc(OCCN5CCOCC5)ccc34)cc2)no1		inactive	18.7 µM (active)			inactive		inactive		

Structure (SMILES)	Potency [1]	Potency [2]	Potency [3]	Potency [4]	Potency [5]	Potency [6]	Potency [7]	Potency [8]	Potency [9]	Potency [10]
COC(=O)Nc1nc2ccc(C(=O)c3ccc(F)cc3)cc2[nH]1		296 nM (active)	5.26 µM (active)	11.8 µM (active)	418 nM (active)	0.743 µM (active)	0.662 µM (active)		0.833 µM (active)	
O=C(Nc1nc2cccc(-c3ccc(CN4CCS(=O)(=O)CC4)cc3)n2n1)C1CC1	18.7 µM (active)		13.2 µM (active)		14800 nM (active)		23.5 µM (active)	20.9 µM (active)	14.8 µM (active)	
C=CC(=O)Nc1cccc(Oc2nc(Nc3ccc(N4CCN(C)CC4)cc3)ncc2Cl)c1	1.87 µM (active)		26.4 µM (active)	23.5 µM (active)		3.72 µM (active)	16.6 µM (active)	18.7 µM (active)	14.8 µM (active)	
CCCCc1nc2cc(C=CC(=O)NO)ccc2n1CCN(CC)CC	0.209 µM (active)				132 nM (active)	0.935 µM (active)	1.66 µM (active)	0.526 µM (active)	0.235 µM (active)	
CCCCOc1c(C(=O)c2c(F)cc(C)cc2F)cnc2n[nH]cc12	4.18 µM (active)				2960 nM (active)	1.32 µM (active)		2.09 µM (active)	3.72 µM (active)	
Cc1nc(Nc2n[nH]c3c2CN(C(=O)N[C@H](CN(C)C)c2ccccc2)C3(C)C)c2sccc2n1	0.105 µM (active)			4.69 µM (active)		0.148 µM (active)	16.6 µM (active)	2.64 µM (active)		
Cc1nc2cnc3ccc(C#Cc4cccnc4)cc3c2n1-c1ccc(C(C)(C)C#N)cc1	0.0148 µM (active)					0.0264 µM (active)	1.48 µM (active)	0.0743 µM (active)	0.166 µM (active)	
Nc1ccn([C@@H]2O[C@H](CO)[C@H](O)C2(F)F)c(=O)n1	0.418 µM (active)					0.264 µM (active)		0.0187 µM (active)	0.0093 µM (active)	
CCOc1ccccc1OCCNC(C)Cc1ccc(OC)c(S(N)(=O)=O)c1 (stereo not given)	inactive		inactive		inactive	inactive	inactive	inactive	inactive	
O=C(Nc1cn[nH]c1-c1nc2ccc(CN3CCOCC3)cc2[nH]1)NC1CC1	2.96 µM (active)		4.69 µM (active)		2640 nM (active)	1.18 µM (active)		1.87 µM (active)		
COc1cc2c(Nc3ccc(NC(=O)c4ccccc4)cc3)ncnc2cc1OCCCN1CCOCC1	10.5 µM (active)		37.2 µM (active)			16.6 µM (active)	23.5 µM (active)		23.5 µM (active)	
COCCn1c2c([n+](Cc3cnccn3)c1C)C(=O)c1ccccc1C2=O	0.0235 µM (active)		0.0148 µM (active)		23.5 nM (active)	0.0332 µM (active)	0.0264 µM (active)	0.0037 µM (active)	0.0042 µM (active)	
Cc1cc(Nc2cc(CN3CCOCC3)c3nc(C)c(Cc4ccc(Cl)cc4F)n3n2)n[nH]1	5.26 µM (active)			14.8 µM (active)	20900 nM (active)	26.4 µM (active)		20.9 µM (active)	18.7 µM (active)	
NC(=O)c1c(OCc2c(F)cc(Br)cc2F)nsc1NC(=O)NCCCCN1CCCC1	7.43 µM (active)				26400 nM (active)	9.35 µM (active)		2.96 µM (active)	20.9 µM (active)	
CCCCN1CCC(CNC(=O)c2c3n(c4ccccc24)CCCO3)CC1	13.2 µM (active)			5.26 µM (active)		4.69 µM (active)				
COc1cc2ncn(-c3cc(OCc4ccccc4C(F)(F)F)c(C(N)=O)s3)c2cc1OC		1320 nM (active)	18.7 µM (active)	20.9 µM (active)		7.43 µM (active)			18.7 µM (active)	
C#Cc1cccc(Nc2ncnc3cc(OC)c(OCCCCCCC(=O)NO)cc23)c1	0.0833 µM (active)		0.105 µM (active)	0.418 µM (active)	166 nM (active)	0.0935 µM (active)		0.0235 µM (active)	0.166 µM (active)	
NCC(=O)Nc1ccc(-n2nc(C(F)(F)F)cc2-c2ccc3c(ccc4ccccc43)c2)cc1	9.35 µM (active)			23.5 µM (active)		16.6 µM (active)				
Cc1cc(Nc2nc(N[C@@H](C)c3ccc(F)cc3)c(C#N)cc2F)n[nH]1	5.26 µM (active)		8.33 µM (active)	6.62 µM (active)		13.2 µM (active)				
CN(C)c1nc(Cc2ccc(NC(=O)c3ccc4ccccc4c3)cc2)nc(Cl)c1CC(=O)O	inactive		inactive		inactive	inactive			inactive	
